In PubChem BioAssay (NCI):
Compounds without any hit were thinned out: in the full panel of roughly 83,000, 20% have a hit.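 Note: values are percent growth. 100 is the growth of untreated cells, values between 100 and 0 indicate rising inhibition; between -100 and 0 indicates cell death.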 The source made the active and inactive calls. The calls were made as follows: active = growth percent below 10; inactive = the rest.

Tests used:
Assay in all cases: NCI-60 one-dose screen, 48 h (100 = growth as untreated, 0 = no growth, -100 = all killed)
Details in all cases: 10 µM unless noted
[1] = system: DU-145 prostate
[2] = system: K-562 leukemia
[3] = system: MALME-3M melanoma
[4] = system: MDA-MB-231 breast
[5] = system: SF-268 CNS
[6] = system: SF-295 CNS
[7] = system: SF-539 CNS
[8] = system: UACC-257 melanoma
[9] = system: M14 melanoma
[10] = system: HCT-15 colon
[11] = system: HT29 colon
[12] = system: SNB-75 CNS
[13] = system: SNB-19 CNS
[14] = system: PC-3 prostate
[15] = system: SK-MEL-5 melanoma
[16] = system: UACC-62 melanoma
[17] = system: LOX IMVI melanoma
[18] = system: SK-MEL-28 melanoma
[19] = system: U251 CNS
[20] = system: RXF 393 renal

Measured: growth

Cc1cc(Nc2nc(N3CCNCC3)nc3ccccc23)n[nH]1
active: [12] -16.6%
inactive: [1] 119% | [2] 81.5% | [3] 80.4% | [4] 103% | [5] 90.6% | [6] 88% | [7] 79.4% | [8] 87.1% | [9] 92.5% | [10] 70.5% | [11] 82.1% | [13] 101% | [14] 80.8% | [15] 95.8% | [16] 74.6% | [17] 88.6% | [18] 86%

C(=N\Nc1nnn(Cc2ccccc2)n1)/c1ccccc1
inactive: [1] 40% | [2] 29.3% | [3] 24.7% | [4] 98.2% | [5] 46.2% | [6] 31.2% | [7] 41% | [8] 43.9% | [9] 42% | [10] 23.1% | [11] 20.1% | [12] 75% | [19] 31.7% | [14] 51.9% | [15] 32% | [16] 41.5% | [17] 48.8% | [18] 45.4%

Nc1ccc(N2CCOCC2)cc1
inactive: [1] 118% | [2] 102% | [3] 86.5% | [4] 96.1% | [20] 108% | [5] 107% | [8] 107% | [9] 94.1% | [10] 103% | [11] 109% | [12] 91.9% | [13] 91.1% | [19] 98% | [14] 101% | [15] 92.7% | [16] 86.6% | [17] 104% | [18] 118%

CNC(=S)N/N=C/CSC/C=N/NC(=S)NC
inactive: [1] 88.5% | [2] 15.8% | [3] 72% | [4] 83.4% | [5] 102% | [6] 108% | [7] 105% | [8] 67.7% | [9] 92.5% | [10] 87.8% | [11] 24.4% | [12] 88.1% | [13] 101% | [14] 57% | [15] 81.1% | [16] 89.2% | [17] 84.6% | [18] 99.3%

Oc1ccccc1/C=N/Nc1ccc2ccccc2n1
inactive: [1] 55.6% | [2] 17.8% | [3] 35.2% | [4] 57.3% | [5] 52% | [6] 33.5% | [7] 42.1% | [8] 62.8% | [9] 52.3% | [10] 25.2% | [11] 48.9% | [12] 31.9% | [13] 67.6% | [14] 57.3% | [15] 51.3% | [16] 40.6% | [17] 42.3% | [18] 74.1%

O=C(Nc1ccc(F)cc1)Nc1ccc(CCO)cc1
inactive: [1] 111% | [2] 103% | [3] 94.3% | [4] 114% | [5] 109% | [6] 105% | [7] 105% | [8] 102% | [9] 117% | [10] 102% | [11] 103% | [12] 72.6% | [13] 107% | [14] 108% | [15] 104% | [16] 107% | [17] 111% | [18] 106%

Cc1ccc(NC(=O)c2sc3nc4c(cc3c2N)C(=O)CCC4)cc1C
inactive: [2] 11.7% | [3] 48.8% | [4] 35.3% | [5] 42.7% | [8] 54.2% | [10] 30.6% | [13] 69.3% | [14] 22.4% | [15] 26.9% | [16] 39.6% | [17] 39.2% | [18] 37.3%
active: [1] 8.18% | [6] 8.72% | [7] -10.4% | [9] 8.39% | [11] 9.71% | [12] -10.3%

CCCCCN(CCCCC)CCC[C@@H](C)[C@H]1CC[C@H]2[C@@H]3[C@H](OCCCN)C[C@@H]4C[C@H](OCCCN)CC[C@]4(C)[C@H]3C[C@H](OCCCN)[C@]12C
inactive: [1] 76.5% | [3] 62.2% | [4] 37% | [20] 87.1% | [5] 87.5% | [9] 42.8% | [10] 72.3% | [11] 24.5% | [13] 61% | [14] 80.5% | [15] 25.1% | [16] 13.6% | [18] 27.9%
active: [2] -19.4% | [7] -21.9% | [17] 3%

COc1cc(C2CC(=O)Nc3c2c(C)nn3-c2nc3ccccc3[nH]2)cc(OC)c1OC (stereo unspecified)
inactive: [1] 119% | [2] 99.7% | [3] 106% | [4] 91.6% | [20] 89.8% | [5] 112% | [8] 96.7% | [9] 92.3% | [10] 101% | [11] 109% | [12] 86.9% | [13] 93.4% | [19] 102% | [14] 75.2% | [15] 99.7% | [16] 97.2% | [18] 103%

O=C(N/N=C/c1ccc(O)cc1O)c1cccnc1
active: [8] -3.63%
inactive: [1] 48.4% | [2] 26.7% | [3] 61.8% | [4] 62.5% | [5] 43.6% | [6] 15.6% | [7] 29.5% | [9] 39.3% | [10] 30.7% | [11] 46.1% | [12] 37.7% | [13] 70.5% | [14] 53.2% | [15] 39.3% | [16] 34.2% | [17] 21.8% | [18] 50.4%

Nc1cc2nc3ccccc3sc-2cc1=O
active: [3] -7%
inactive: [1] 21.5% | [2] 28.5% | [4] 59.2% | [5] 78.1% | [6] 65.9% | [7] 98% | [8] 50.8% | [9] 81.2% | [10] 55.2% | [11] 94.1% | [12] 109% | [13] 91.7% | [14] 50.8% | [15] 31.3% | [16] 17.2% | [17] 11% | [18] 46.5%

COc1ccc(-c2nc(Nc3cc(C)[nH]n3)c3ccccc3n2)cc1
active: [12] -33.5%
inactive: [1] 61% | [2] 24.2% | [3] 79.9% | [4] 65.3% | [5] 37.3% | [6] 48.8% | [7] 15% | [8] 52% | [9] 60.4% | [10] 42.4% | [11] 17.4% | [13] 53.8% | [14] 57.2% | [15] 69% | [16] 52.9% | [17] 13.7% | [18] 61.5%

C#Cc1nc(Nc2cc(C)[nH]n2)c2ccccc2n1
inactive: [13] 13.3%
active: [1] -80% | [2] 2.59% | [3] -70.8% | [4] -56% | [5] -86% | [6] -57.9% | [7] -44.5% | [8] -54.9% | [9] -23.6% | [10] -25.6% | [11] -30.1% | [12] -88.9% | [14] -42.1% | [15] -84.9% | [16] -81.5% | [17] -74.8% | [18] -58.5%

NC1=CSC2=N/C(=C\c3ccc(Cl)cc3)C(=O)N12
inactive: [1] 77.9% | [2] 40.1% | [3] 64.9% | [4] 83.2% | [20] 65.7% | [5] 90.4% | [7] 90.4% | [10] 66.7% | [11] 62.6% | [12] 87.4% | [13] 87% | [14] 80.6% | [15] 72.6% | [16] 90.3% | [17] 50.6% | [18] 96.3%

CCCCN(CCCC)CCC(C)(O)c1cc2ccccc2c2ccccc12 (stereo unspecified)
inactive: [1] 75% | [2] 15.7% | [3] 30.7% | [20] 87.8% | [5] 57.3% | [6] 79.8% | [7] 103% | [8] 82.8% | [10] 82.2% | [11] 39.7% | [12] 106% | [19] 86.3% | [14] 47.5% | [15] 102% | [17] 45.7% | [18] 121%

COC(=O)[C@H](C(C)C)n1c(=O)c2cc(OC)c(OC)cc2c2cnc3[nH]ccc3c21
active: [20] -0.674% | [7] 9.26%
inactive: [1] 51.4% | [3] 85.1% | [4] 48% | [5] 45.6% | [6] 25.2% | [8] 78.7% | [9] 76.1% | [10] 41.3% | [11] 45.5% | [12] 13.2% | [13] 77.7% | [14] 29.2% | [15] 58.8% | [16] 22.3% | [17] 28.2% | [18] 62.2%

O=C1C=CC(Nc2ccccc2[N+](=O)[O-])C1Nc1ccccc1[N+](=O)[O-] (stereo unspecified)
inactive: [5] 75.8% | [6] 67.5% | [8] 28.7% | [12] 36.9% | [19] 72.4% | [14] 51.6% | [15] 45%
active: [1] -69.1% | [2] 5.11% | [3] -89.7% | [20] -96.4% | [7] -93.6% | [9] -68.9% | [10] -86.6% | [11] -32.3% | [16] -68.9% | [17] -97.3% | [18] -92.9%

CCOC(=O)N1CCN(c2nc(Nc3cc(C)[nH]n3)c3ccccc3n2)CC1
inactive: [1] 47.5% | [2] 17.4% | [3] 77.6% | [4] 63.7% | [5] 42.6% | [6] 36.5% | [7] 46.8% | [8] 65.7% | [10] 40.4% | [11] 22.6% | [13] 89.2% | [14] 57.2% | [15] 57.9% | [16] 66.8% | [17] 24% | [18] 59.6%
active: [12] -21.2%
